These results are taken from ChEMBL document CHEMBL3988442, “University of Dundee, Small-Polar-MMV Screening Library” (2021).

The whole screen tested about 48,000 compounds, of which about 13,000 (27%) showed an effect of 50% or more. The list shows a part of the results.

The experiment relates to Wolbachia pipientis. Description: Anti-Wolbachia Cell-Based Screen. The note with it: 5 µM. More on the design: scale not given: in the data most compounds retested in dose-response had high values. It counts as functional.
Consider `CCN(Cc1cccs1)S(=O)(=O)N(C)C(C)C`, for which the “Percent Effect” value was 15.86%.

For the compound `CC(C)c1nc(C2CCCN(C(=O)CCn3cncn3)C2)no1` (centres undefined), the “Percent Effect” value was 109.8%.

Turning to `O=C(CNC(Cn1cccn1)c1ccccc1)Nc1cnccn1` (centres undefined), the “Percent Effect” value was 104.7%.

As to `Cn1c(CN2CCOCC2)nnc1C1CCCN(CC(N)=O)C1` (centres undefined), the “Percent Effect” value is -18.54%.

On to `CCCS(=O)(=O)N1CCC2(CC1)CC(=O)N(CCCc1ccccc1)C2`, for which the “Percent Effect” value is on record as 8.339%.

For `CCn1c(C)cc(C(=O)NCc2cccc(NS(C)(=O)=O)c2)c1C`, the “Percent Effect” value is reported as -5.652%.

With `CCOc1ccc(CCC(=O)N2CC[C@H]3C(=O)NCCO[C@H]3C2)cc1`, the “Percent Effect” value was 8.218%.

Regarding `Cc1cnc(C(=O)NCC2CCOc3ccccc3C2)cn1` (centres undefined), the “Percent Effect” value is recorded as -13.56%.

As to `Cc1nc(C(=O)NCc2ccccn2)cc(C2CCCN2)n1` (centres undefined), the “Percent Effect” value is on record as 186.5%.

Turning to `Cc1oc(-c2ccco2)nc1CC(=O)N1CCC(C(O)C(F)(F)F)CC1` (centres undefined), the “Percent Effect” value is 3.492%.

In the case of `CCN(CC)Cc1ccc(C(=O)NC2CCc3cc(F)ccc32)o1` (centres undefined), the “Percent Effect” value is given as 6.12%.

Consider `Cc1ccccc1CS(=O)(=O)CC(=O)N(C)Cc1ccccc1`, for which the “Percent Effect” value was -7.305%.

On to `FC(F)Oc1ccccc1CN1CCCC(c2nccn2CC2CC2)C1` (centres undefined), for which the “Percent Effect” value is recorded as -15.63%.

`C[C@]1(O)CCN(Cc2cncs2)C[C@@H]1Oc1cccc(F)c1`: the “Percent Effect” value is 4.149%.

With `CNc1ccnc(NCCSc2nccn2C)n1`, the “Percent Effect” value was 3.348%.

Consider `O=C(c1cnco1)N1CCC(Cc2ccc3ncccc3c2)CC1`, for which the “Percent Effect” value came out at 111%.

Turning to `O=C(NC1CC1)N1CCc2ccc(=O)n(CC3CC3)c2CC1`, the “Percent Effect” value was 7.486%.

In the case of `CCC1CCCCN1Cc1ncc(C(C)(C)C)o1` (centres undefined), the “Percent Effect” value stood at 88.88%.

`Cc1cc(CN2Cc3ccccc3CC2c2nnc(C)o2)on1` (centres undefined): the “Percent Effect” value is 1.784%.

`COc1ccc2nnc(CCC(=O)Nc3nc4c(s3)CCCCC4)n2n1`: the “Percent Effect” value is on record as 106.8%.

Regarding `CC(c1ccc(Cl)cc1)N1CCN(CCCS(N)(=O)=O)CC1` (centres undefined), the “Percent Effect” value is recorded as 8.4%.

Take `O=C(CC1CC1)N1C[C@@H]2CCN(c3cccnc3)C[C@@H]2C1.O=C(O)C(F)(F)F`: the “Percent Effect” value was found to be 87.47%.

Turning to `Cc1ccc(C)c(OC2CCN(C(=O)c3ccc(C)[nH]c3=O)CC2)c1`, the “Percent Effect” value is recorded as -1.4%.

Take `COCCNc1nc(-c2ccc(S(=O)(=O)N3CCCCC3)cc2)cs1`: the “Percent Effect” value amounted to 16.68%.

For `c1cnnc(NCC2CN(CCN3CCCCC3)CCO2)c1` (centres undefined), the “Percent Effect” value is reported as -1.688%.

As to `Cc1ccc2nc(CN3CCN(C4CCCCC4)C(=O)C3)cc(O)c2c1`, the “Percent Effect” value is -5.19%.

For the compound `CS(=O)(=O)NCCC(=O)N1Cc2cnc(-c3ccccc3)nc2C1`, the “Percent Effect” value is on record as 16.59%.

For `c1cnc(N2CCO[C@H]3[C@H](OCCN4CCOCC4)CC[C@@H]32)nc1`, the “Percent Effect” value was 4.128%.

Turning to `COc1ccc(C)cc1NC(=O)c1c(C)cn(C)c1CC(=O)O`, the “Percent Effect” value was 106.8%.

As for `Cc1nn2c(-c3cnn(C)c3)nnc2s1`, the “Percent Effect” value was found to be 91.48%.

Regarding `NC(=O)c1cccc(CCNCc2cnc(C3CCC3)s2)c1`, the “Percent Effect” value is on record as -3.682%.

Turning to `CN(CCO)Cc1cc(=O)n2cc(Br)ccc2n1`, the “Percent Effect” value is recorded as 0.309%.

With `COc1cccc(C(=O)NCC(c2cccn2C)N2CCCC2)c1OC` (centres undefined), the “Percent Effect” value is 106.1%.

As to `Cn1ncnc1NCc1ccc(Br)cc1`, the “Percent Effect” value amounted to 79.22%.

In the case of `Cc1cnn(CCNCc2nnc(-c3ccc(F)cc3)o2)c1`, the “Percent Effect” value amounted to 123.4%.

With `COc1ccc2c(c1)CCCN(C(C)C(=O)NC(N)=O)C2` (centres undefined), the “Percent Effect” value came out at -1.078%.

On to `CCc1ncc(CN(C)C2CCN(C(C)C)CC2)cn1.O=C(O)CC(O)(CC(=O)O)C(=O)O`, for which the “Percent Effect” value is recorded as 161.6%.

For `COc1cccc(-c2nc(C)c(C(=O)NC(CO)CCSC)s2)c1` (centres undefined), the “Percent Effect” value is on record as -11.86%.

Take `CC(=O)N1CCN(C(=O)CNc2c(C)cccc2OC(F)F)CC1`: the “Percent Effect” value is listed as -9.064%.

With `COC(=O)c1cc(CN2CCN(c3nc(C)cnc3C)CC2)ccc1O`, the “Percent Effect” value turned out to be -22.17%.

`Cc1ccoc1C(=O)N1CC[C@H]2O[C@@H](C)C[C@H]2C1`: the “Percent Effect” value was found to be -21.6%.

`CC(CC(=O)NCCS(N)(=O)=O)C1CCCCC1` (centres undefined): the “Percent Effect” value is on record as 93.71%.

As for `CN(Cc1csc2ccccc12)C(=O)NC1CCS(=O)(=O)C1` (centres undefined), the “Percent Effect” value is listed as -6.965%.

For `COCC1CN(Cc2ccsc2)Cc2cnn(C)c21` (centres undefined), the “Percent Effect” value is on record as 97.33%.

On to `Cc1noc(C)c1CC(=O)N1CCCC(Cn2ccnc2C)C1` (centres undefined), for which the “Percent Effect” value worked out at 108.2%.

As for `Cc1ccc(C#N)c(N2CCC3(CCC(=O)N(CC(N)=O)C3)CC2)n1`, the “Percent Effect” value is -13.92%.

As for `Cn1cnnc1CN1CCC2(CCCN(C3CCCCC3)C2=O)C1` (centres undefined), the “Percent Effect” value is listed as 111.9%.

Turning to `CCc1cnc(CN(C)C(=O)Nc2cnc3c(c2)c(C)nn3C)s1`, the “Percent Effect” value is reported as -8.075%.

Regarding `COCCN1CCC(Cc2cncc(-c3ccc(C(=O)O)cc3)n2)C1` (centres undefined), the “Percent Effect” value is reported as -8.312%.

Consider `CCOc1ccccc1C(=O)N1CCn2c(nnc2C(F)(F)F)C1`, for which the “Percent Effect” value came to -4.293%.

`CCCS(=O)(=O)N1CCC2(CC(=O)N(c3cnn(C)c3)C2)C1` (centres undefined): the “Percent Effect” value amounted to 9.344%.

Turning to `CCCS(=O)(=O)N(C)C(=O)CCc1ccccc1`, the “Percent Effect” value came to -9.766%.

As to `COc1cccc2cc(CNC(C)(C)C(=O)N3CCC(O)CC3)oc12`, the “Percent Effect” value amounted to -3.796%.

With `CCCC(=O)NC1CCCN(c2nc3ccccc3cc2CO)C1` (centres undefined), the “Percent Effect” value is 0.5391%.
